Read-out in test [1]: Thyroid Hormone Responsive (THRSP), THRSP (gene 7069)
The test is described as follows: LTEA_HepaRG_THRSP: Life Technologies and Expression Analysis (LTEA) Assay for Thyroid Hormone Responsive (THRSP) using HepaRG (AID 2283536). Conditions: mRNA level, 48 h; actives raise or lower the signal. The procedure, abridged: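 Differentiated human HepaRG cells were exposed in duplicate for 48 h in serum-free induction medium to eight concentrations (top 100 uM, half-log steps, 0.5% DMSO). Expression was quantified by TaqMan qRT-PCR, normalized to ACTB, GAPDH and POLR2A, with bidirectional fitting against DMSO.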

Read-out in test [2]: UDP glucuronosyltransferase (UGT1A1), UGT1A1 (gene 54658)
The test is described as follows: LTEA_HepaRG_UGT1A1: Life Technologies and Expression Analysis (LTEA) Assay for UDP glucuronosyltransferase (UGT1A1) using HepaRG (AID 2283538). Conditions: mRNA level, 48 h; actives raise or lower the signal. In a few lines:
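Human liver HepaRG cultures receive test chemical for 48 h, up to 100 uM in 0.5% DMSO, with phenobarbital induction controls. UGT1A1 mRNA is measured by qRT-PCR and normalized to ACTB, GAPDH and POLR2A.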

Read-out in test [3]: UDP glucuronosyltransferase (UGT1A6), UGT1A6 (gene 54578)
The test is described as follows: LTEA_HepaRG_UGT1A6: Life Technologies and Expression Analysis (LTEA) Assay for UDP glucuronosyltransferase (UGT1A6) using HepaRG (AID 2283539). Conditions: mRNA level, 48 h; actives raise or lower the signal. In a few lines: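 Expression was quantified by TaqMan qRT-PCR on Fluidigm arrays with ACTB/GAPDH/POLR2A normalization and bidirectional fitting against 0.5% DMSO. HepaRG cells (~100,000/well) were treated in duplicate for 48 h at eight half-log concentrations up to 100 uM in serum-free induction medium.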

Read-out in test [4]: X-box binding protein 1 (XBP1), XBP1 (gene 7494)
The test is described as follows: LTEA_HepaRG_XBP1: Life Technologies and Expression Analysis (LTEA) Assay for X-box binding protein 1 (XBP1) using HepaRG (AID 2283540). Conditions: mRNA level, 48 h; actives raise or lower the signal. In a few lines: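 XBP1 transcript by qRT-PCR (housekeeping-normalized: ACTB, GAPDH, POLR2A) after 48 h chemical treatment of HepaRG cells, 8-point half-log series topping at 100 uM, vehicle 0.5% DMSO. Gain and loss of signal fitted relative to DMSO.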

Test [5] can be described thus: LTEA_HepaRG_LDH_cytotoxicity: Cytotoxicity Assessment in the Life Technologies and Expression Analysis (LTEA) Assay (AID 2283563; active means hit-call score of the fitted dose curve at least 0.9, where 1 is the maximum;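 on AC50: LDH activity released into spent culture medium as a marker of cell death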). The procedure, abridged:
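LDH release into culture medium read after 48 h chemical treatment of HepaRG cells. Duplicate wells, eight-point half-log series topping at 100 uM, 0.5% DMSO vehicle and baseline.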

Read-out in test [6]: Cellular tumor antigen p53 (Homo sapiens) (UniProt P04637)
The test is described as follows: LTEA_HepaRG_TP53: Life Technologies and Expression Analysis (LTEA) Assay for Tumor Protein P53 (TP53) using HepaRG (AID 2283537). Conditions: mRNA level, 48 h; actives raise or lower the signal. The procedure, abridged: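 Differentiated HepaRG cells in serum-free induction medium exposed 48 h in duplicate to 8 half-log concentrations, top 100 uM, 0.5% DMSO. TP53 mRNA by TaqMan qRT-PCR (Fluidigm), normalized to ACTB, GAPDH, POLR2A; fitted bidirectionally versus DMSO.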

A short description of test [7]: TOX21_p53_BLA_p2_viability: Viability Assessment in the Tox21 HCT-116 p53 Agonism Beta-lactamase Assay, Phase 2 (AID 2283591; active means hit-call score of the fitted dose curve at least 0.9, where 1 is the maximum;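 further: compound exposure lasted 16 h at 37 °C; actives lower the ATP signal meaning cytotoxicity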). In a few lines: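 HCT-116 p53-bla cells (4000/well) rested 5 h at 37C, then received compounds in DMSO (217-fold dilution) for 16 h at 37C, 5% CO2. After the CCF4 read, CellTiter-Glo was added; ATP luminescence was read after 30 min at room temperature.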

Test [8] has as its target Cellular tumor antigen p53 (Homo sapiens) (UniProt P04637). The test is described as follows: TOX21_p53_BLA_p2_ratio: Tox21 HCT-116 p53 Agonism Beta-lactamase Assay, Ratio, Phase 2 (AID 2283592; active means hit-call score of the fitted dose curve at least 0.9, where 1 is the maximum). In a few lines:
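Gain-of-signal p53 agonism was scored from the beta-lactamase FRET ratio (460/530 nm, 405 nm excitation) in HCT116 cells treated 16 h at 37C, 5% CO2, with DMSO serving as negative control and baseline.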

The nature of test [9]: TOX21_p53_BLA_p3_viability: Viability Assessment in the Tox21 HCT-116 p53 Agonism Beta-lactamase Assay, Phase 3 (AID 2283593; active means hit-call score of the fitted dose curve at least 0.9, where 1 is the maximum;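 further: cells exposed to compound for 16 h before reading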). In a few lines:
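HCT-116 cells (4000/well) rested 5 h at 37C, then got DMSO compounds by pin tool (217-fold dilution) for 16 h at 37C, 5% CO2. After the bla read, CellTiter-Glo was added and luminescence read at 30 min, room temperature.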

Records with an inconclusive call do not appear. Some structures have more than one record in an assay (separate samples or runs), and their calls can disagree. Calls of active or inactive are those of the source. How the source made its calls, unless noted: active means hit-call score of the fitted dose curve at least 0.9, where 1 is the maximum; inactive means score below 0.9.

The term AC50 denotes the concentration giving half of the maximal activity seen.

Chain of Cellular tumor antigen p53 (Homo sapiens) (P04637 whole entry, looked up): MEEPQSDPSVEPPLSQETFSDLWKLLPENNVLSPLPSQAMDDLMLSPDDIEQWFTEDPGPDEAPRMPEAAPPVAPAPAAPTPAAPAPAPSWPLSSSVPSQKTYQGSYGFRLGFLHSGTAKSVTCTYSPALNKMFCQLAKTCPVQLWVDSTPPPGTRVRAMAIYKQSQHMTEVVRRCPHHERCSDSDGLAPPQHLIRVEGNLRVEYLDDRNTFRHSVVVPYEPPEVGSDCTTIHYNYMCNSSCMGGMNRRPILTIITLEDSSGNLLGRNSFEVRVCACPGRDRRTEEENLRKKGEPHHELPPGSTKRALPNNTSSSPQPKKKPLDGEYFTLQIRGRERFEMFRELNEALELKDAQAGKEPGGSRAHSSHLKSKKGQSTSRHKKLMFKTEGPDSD

As for `Cc1nc(N(C)C)nc(OC(=O)N(C)C)c1C`, the call in test [1], in [3], in test [4] and in test [5] was inactive. Besides, the AC50 in test [2] is 13.9 µM (active).
For `O=C(Nc1ccccc1-c1ccc(Cl)cc1)c1cccnc1Cl`, the compound was called inactive in test [1], in test [6], in [2], in [3], in test [4] and in test [5]. Moreover, the compound was classed as inactive in test [7], in test [8] and in [9].
For the compound `COC(=O)c1c(C(F)F)nc(C(F)(F)F)c(C2=NCCS2)c1CC(C)C`, the call in [1], in test [6], in [3], in [4], in [5] and in [8] was inactive. In addition, in test [2], the AC50 was 5.73 µM (active).
For the compound `CCOP(=O)(OCC)Oc1nc(Cl)c(Cl)cc1Cl`, the half-maximal activity concentration (AC50) was 84.2 µM (active) in [1] and 83.1 µM (active) in [4]. Further, the call in test [6], in test [2], in test [3], in test [5], in test [7] and in [8] was inactive. Also, in test [9], the compound was called inactive.
Take `O=P(O)(O)CCCl`: the compound was called inactive in [1], in [2], in test [3], in test [4], in test [5] and in test [8]. The concentration at half-maximal activity (AC50) in [6] is 0.254 µM (active).
Regarding `CC1(C)CON(Cc2ccccc2Cl)C1=O`, the outcome in test [1], in test [6], in [3], in test [4], in [5] and in test [9] was inactive. In addition, the AC50 in [2] is 9.92 µM (active).
As to `Cc1ccc(N=CN(C)C=Nc2ccc(C)cc2C)c(C)c1`, the compound was called inactive in test [1], in test [6], in [3], in test [4], in [5] and in test [7]. In addition, the result in [8] and in test [9] was inactive. Further, the AC50 in [2] was 39.3 µM (active).
Regarding `CNC(=O)Oc1cccc2ccccc12`, the outcome in [1], in [6], in test [3], in test [4], in test [5] and in [8] was inactive. Also, the compound was classed as inactive in [9]. For the same compound, the AC50 in test [2] is 50 µM (active).
Turning to `CC1(C)CCC(=Cc2ccc(Cl)cc2)C1(O)Cn1cncn1` (stereo not drawn), the AC50 was 24.1 µM (active) in test [1] and 5.72 µM (active) in test [2]. In addition, the call in [6], in [3], in [4], in [5], in test [7] and in [8] was inactive. Further, the compound was called inactive in [9].
With `CCOP(=S)(OCC)Oc1nc(Cl)n(C(C)C)n1`, the AC50 was 26.1 µM (active) in test [1] and 12.5 µM (active) in test [2]. In addition, the result in test [6], in test [3], in [4], in test [5] and in test [8] was inactive.
For `CCOc1cc(C(C)(C)C)ccc1C1COC(c2c(F)cccc2F)=N1` (stereo not drawn), the outcome in test [1], in test [3], in [4] and in [5] was inactive. Moreover, the concentration at half-maximal activity (AC50) in test [2] was 8.48 µM (active).
`CC(C)C1(C)N=C(c2ncccc2C(=O)O)NC1=O` (stereo not drawn): the compound was classed as inactive in test [1], in [6], in test [2], in [3], in test [4] and in test [5]. The result in test [8] was inactive.
As to `OC(c1ccc(Cl)cc1)(c1ccc(Cl)cc1)C(Cl)(Cl)Cl`, the call in [1] and in test [8] was inactive. In addition, the concentration at half-maximal activity (AC50) was 50 µM (active) in [6]; 85.3 µM (active) in test [2]; 79.3 µM (active) in test [3]; 82.1 µM (active) in test [4]; 74.3 µM (active) in [5]; 77.9 µM (active) in test [7]. Further, in test [9], the AC50 was 38.8 µM (active).
For `CCSC(=O)N1CCCCCC1`, the outcome in test [1], in test [6], in test [2], in [3], in test [4] and in test [5] was inactive. Moreover, the compound was called inactive in test [7] and in test [9].
Regarding `CC(C)N1C(=O)c2ccccc2NS1(=O)=O`, the compound was classed as inactive in test [1], in [6], in test [2], in test [3], in test [4] and in [5]. The outcome in test [7], in test [8] and in [9] was inactive.
Consider `Cc1c(COC(=O)[C@@H]2[C@H](/C=C(\Cl)C(F)(F)F)C2(C)C)cccc1-c1ccccc1`, for which the call in test [1], in test [6], in test [3], in test [4], in test [5] and in test [7] was inactive. For the same compound, the outcome in [8] and in test [9] was inactive. Moreover, the concentration at half-maximal activity (AC50) in test [2] was 11.7 µM (active); in test [9], 25.8 µM (active).
Turning to `Nc1c(Cl)c(F)nc(OCC(=O)O)c1Cl`, the compound was classed as inactive in [1], in test [6], in test [2], in [3], in [4] and in test [5]. Moreover, the result in test [7], in test [8] and in test [9] was inactive.
As for `CC1(C)C(C(=O)OC(C#N)c2cccc(Oc3ccccc3)c2)C1(C)C` (stereo not drawn), the compound was classed as inactive in test [1], in [6], in test [3], in test [4], in [5] and in [7]. The outcome in test [8] and in test [9] was inactive. Further, the AC50 in test [2] is 50 µM (active).
With `COCc1cnc(C2=NC(C)(C(C)C)C(=O)N2)c(C(=O)O)c1` (stereo not drawn), the compound was called inactive in test [1], in test [2], in [3], in [4] and in [5].

For the origin of these results see PubChem BioAssay (EPA / NIEHS).
